Reference: ChEMBL document CHEMBL4513216, “Probing the Open Global Health Chemical Diversity Library for Multistage-Active Starting Points for Next-Generation Antimalarials” (ACS Infect Dis, 2020)
Out of some 69,000 compounds screened, about 8,600 (12%) showed an effect of 50% or more. The sample holds strong results, similar compounds and a random draw of the others, so the mix is not that of the screen.

The molecules below were run on Plasmodium berghei (assay: Screen against P. berghei liver stage (PbLuc), transformed with Luciferase, at 10uM). Conditions: tested at 10 uM.
Type: functional, HepG2

| SMILES | INHIBITION |
| --- | --- |
| CCc1c(C)sc2c1c(N)nc(=O)n2CCCN(C)C | -11.9% |
| O=C(O)c1ccccc1-c1cnc(CNC(=O)C2CCOCC2)nc1 | -17.35% |
| CC(C)NC(=O)c1nnn(-c2cccc(F)c2)c1C1CC1 | -18.9% |
| CO[C@@H]1CCN(Cc2ccoc2)[C@H]1Cc1ccccc1 | 29.5% |
| Cc1cc(C)nc(NC2CCc3nc(C)nn3C2)n1 (centres undefined) | -12.1% |
| COc1ncccc1C(=O)N1CC[C@]2(C[C@@H](Oc3cccnc3)CO2)C1 | 6.66% |
| Cc1ccc(S(=O)(=O)N2CCC(c3n[nH]cc3C(=O)N(C)C)CC2)cc1 | 12.8% |
| CC1CCCN1Cc1cccc(C(=O)Nc2ccc3c(c2)CCC3=O)c1 (centres undefined) | 58.6% |
| CC(=O)c1ccc(S(=O)(=O)N2CCOC(Cn3ccnc3)C2)cc1 (centres undefined) | 30.4% |
| COCC1CN(C(=O)COc2ccccc2)Cc2cn(C)nc21 (centres undefined) | 11.5% |
| Cc1nn2cnnc2c(C)c1CCC(=O)Nc1nnc(C2CC2)s1 | -31.1% |
| FC(F)(F)c1ccnc(N2CCCC(N3CCOCC3)C2)c1 (centres undefined) | 40.5% |
| Cc1ccc(CN2CCOC3(CCN(CC4CCOC4)CC3)C2)cc1 (centres undefined) | 36.7% |
| O=C(CCc1ccccc1Br)NS(=O)(=O)c1ccc2c(c1)OCCO2 | 25.6% |
| Cc1cc(NC(=O)CN2CCCC2c2noc(C)n2)n(C)n1 (centres undefined) | -25.8% |
| CCc1nc2c(s1)C(N(C)C(=O)c1cc[nH]n1)CCC2 (centres undefined) | 28.6% |
| COc1ccc2nc(CCNC(=O)c3cc(CC(C)C)no3)[nH]c2c1 | 55.5% |
| CCCC(O)CN1CCC(=O)N(CCOC)Cc2cc3c(cc21)OCO3 (centres undefined) | 22.2% |
| c1ccc(OCCCN2CCOC(CNc3cccnn3)C2)cc1 (centres undefined) | -65.3% |
| CSc1ccc(C2CC(=O)Nc3c2c(=O)[nH]n3C(C)C)cc1 (centres undefined) | 19.8% |
| Cc1cc(CN(C)C(=O)C(c2cccnc2)N2CCOCC2)n[nH]1 (centres undefined) | 51.7% |
| CN1CCN(C(=O)c2ncn3c2CNS(=O)(=O)c2ccccc2-3)CC1 | 15.3% |

| SMILES | INHIBITION |
| --- | --- |
| CNCC(=O)Nc1cccc(-c2cnc(NCCO)nc2)c1 | 23.4% |
| CS(=O)(=O)N1CCC(n2nnn(-c3ccccc3)c2=O)CC1 | 2.7% |
| CC(=O)N1CCN(c2cc(C3CCNCC3)ccn2)CC1 | 7.19% |
| CC1(C)CC(NC(=O)c2cnn(-c3ccccc3F)c2N)CC(C)(C)N1 | -33% |
| CC(C)c1nc(CN(C)C(=O)C(O)c2ccc(Cl)cc2)cs1 (centres undefined) | -15.6% |
| CC(C)(CNC(=O)COc1cccc(F)c1)C(N)=O | 46.75% |
| Cc1ccccc1-c1noc(CN2CCC(N3CCNC3=O)CC2)n1 | 88.2% |
| O=C(COc1ccccc1Cl)N1CCCC(n2ccnc2)C1 (centres undefined) | 19.5% |
| Nc1nc(N2CCCCC2)ncc1C(=O)NCc1ccc(F)c(Cl)c1 | 26.4% |
| CCN1CCN(C(=O)C2CCCc3[nH]ncc32)CC1 (centres undefined) | -24.9% |
| Cc1ncc(CNc2cnccc2CO)s1 | -37.7% |
| Cc1ccc(N2CC3(CCN(Cc4nccn4C)C3)CC2=O)s1 (centres undefined) | 15.9% |
| COCCCN1Cc2cccc(NC(=O)c3cc(F)cc(F)c3)c2C1 | 45.7% |
| CCn1ccc(NC(=O)CCc2c(C)nn(C)c2C)n1 | 38.7% |
| c1cncc(COCC2CN(Cc3ccco3)Cc3nccn3C2)c1 (centres undefined) | -6.39% |
| Cc1cnccc1CN1CC[C@@](C)(O)[C@H](Oc2ccccc2)C1 | 39.2% |
| COCCN(C)C[C@H]1C[C@@H](CO)CN(C(=O)c2ccn(C)c(=O)c2)C1 | 35.5% |
| Clc1ccc(CN(CCN2CCOCC2)Cc2cccnc2)cc1Cl | 8.12% |
| Cn1nc(C2CCCN(Cc3ccc(F)c(F)c3)C2)c2nccnc21 (centres undefined) | 54.4% |
| O=C(c1ccco1)N1CCCC(c2cc(C(F)F)n3ncnc3n2)C1 (centres undefined) | 14.8% |
| O=C(N1CCC(Oc2ccncc2)C1)C1(c2ccc(F)cc2)CC1 (centres undefined) | 52% |
| Cc1cc(C(=O)N2CCC3(CCN3Cc3ccc(F)cc3)C2)no1 (centres undefined) | -6.05% |

| SMILES | INHIBITION |
| --- | --- |
| CCC(CNC1CCN(C(C)=O)CC1)Oc1cccc(C)c1 (centres undefined) | 61.5% |
| O=C1CCCCN1CCC(=O)N1CCCCC1c1ccc(F)cc1 (centres undefined) | 53.6% |
| Cn1cc(C2CCCN2CCCn2c(=O)oc3ccccc32)cn1 (centres undefined) | 1.84% |
| Cc1cnnn1Cc1ncn2c1CN(Cc1cccs1)CCC2 | 15.9% |
| NC(=O)CN1CCc2c(Br)ccc(F)c2C1 | -15% |
| Cc1nc(C(=O)N2CCCCC2)nn1-c1ccccc1Cl | 4.52% |
| Cc1nc(S(=O)(=O)N2CCC3(CCCCC3)C2)cn1C | -9.2% |
| Cn1cc(Cl)c(CN(Cc2ccsc2)CC2CCCO2)n1 (centres undefined) | 11.5% |
| Cc1n[nH]c2c1C(c1ccc(F)cc1)SCC(=O)N2 (centres undefined) | 23.5% |
| CC(C)c1nc(CN2CCc3onc(-c4cccc(F)c4)c3C2)no1 | 84.1% |
| Cc1cc(-c2cccc(C(=O)O)c2)nc(C2CCN(C(C)C)CC2)n1 | 56% |
| CCO[C@@H]1CCN(C(=O)c2cscn2)[C@@H]1Cc1cnn(C)c1 | 37.5% |
| CC(c1ccccn1)N(C)Cc1cc2cc3c(cc2[nH]c1=O)OCO3 (centres undefined) | 21.8% |
| CC(C)N(C(=O)Cn1cc(Cl)cn1)c1ccccc1 | 21.8% |
| Cc1nc(CN(C)C(=O)NC(C)c2ccc3c(c2)OCCO3)cs1 (centres undefined) | 31.2% |
| Cc1cccc(C)c1OCCC(=O)N1CCC(c2nncn2C)CC1 | 55.9% |
| CNC(=O)CS(=O)(=O)C1CCN(S(=O)(=O)c2cccc(Cl)c2C)CC1 | 80% |
| O=C1COC2(CCN(Cc3ccoc3)CC2)CN1c1ccccc1 | -23.4% |
| CNS(=O)(=O)c1ccc(C)c(C(=O)NCCNc2ncccn2)c1 | -7.81% |
| N#Cc1c2n(c3c(=O)[nH]cnc13)CCCCC2 | 23.5% |
| Cc1cc(C[C@@H]2CCC[C@H]2NCc2ccc(C(F)(F)F)cc2)on1 | 41.2% |
| Cc1c(C(C)NCC2CCCC2)cnn1-c1ccc(F)cc1F (centres undefined) | 62.9% |

| SMILES | INHIBITION |
| --- | --- |
| Cc1cc(C)n(Cc2cc(C(=O)N3CCCC3c3nccs3)n[nH]2)n1 (centres undefined) | 10.7% |
| O=C(NC1CC1)C1CCN(c2nc3nc[nH]c(=O)c3s2)CC1 | 50.2% |
| O=C(C1CCC1)N1C[C@@H]2CCN(c3cccnc3)C[C@@H]2C1 | 5.96% |
| CCCc1cncnc1N1CCC2(CCC(=O)N(CCCO)C2)CC1 | -43.8% |
| CCOC(=O)N1CCN(c2nc(N3CCCC3)c3ccccc3n2)CC1 | 3.68% |
| Cc1c[nH]c(C(=O)N2CCn3nc(C(=O)NC4CC4)cc3C2)n1 | 53.7% |
| O=C(c1ccc2c(c1)CCC2)N1CCC(c2n[nH]c(C3CC3)n2)CC1 | -19.6% |
| Cc1cc(CN2CCN(c3ccnc(-c4ccccc4)n3)CC2)no1 | 2.29% |
| CC(C)Sc1ccc(C(C)NC(=O)CNS(C)(=O)=O)cc1 (centres undefined) | 38% |
| CNc1ncc(CN2CCC(CCc3ccccc3)CC2)cn1 | 67.5% |
| CCCOC(=O)N1CCC(c2nnc(Cn3cccn3)n2C2CC2)CC1 | -35.9% |
| CSCC(CCO)NC(=O)c1cccc(Cl)c1F (centres undefined) | 36.4% |
| Cc1nc(C)n(CC2CCCN2Cc2nc(C)c3ccccc3n2)n1 (centres undefined) | 17.4% |
| CCc1nc(CN2CCN(CC(O)c3ccccc3)CC2)no1 (centres undefined) | 42% |
| CN(C1CCN(c2ccccn2)CC1)S(=O)(=O)c1cccs1 | 33% |
| Cc1n[nH]c(C)c1NC(=O)CN1CCCC1c1noc(C(C)C)n1 (centres undefined) | 14.1% |
| COc1cccc2c3c(c(=O)[nH]c12)CCO3 | 20.9% |
| CCN1C[C@H]2CCN(c3ncccn3)CC[C@H]2S1(=O)=O | -41.6% |
| CN1CCCCC12Cc1ccccc1CN(C(=O)C1CCCC1)C2 (centres undefined) | 8.49% |
| CC(C)N1[C@H](Cn2cncn2)C[C@@H]2CN(Cc3nccn3C)CC[C@@H]21 | 37.6% |
| COCCN(Cc1ccc(F)cc1Cl)C(=O)c1ccccn1 | 52.4% |
| Cc1nn(C)c(C)c1C1CCCN1Cc1ccc(C(N)=O)cc1 (centres undefined) | 13.3% |

| SMILES | INHIBITION |
| --- | --- |
| CCCC(=O)NC1CCCN(Cc2cccs2)C1 (centres undefined) | 7.24% |
| O=C(c1cccnc1)N1CCOC(CCCc2ccccc2)C1 (centres undefined) | 60.9% |
| CC(=O)Nc1nc(C(=O)NCc2ccc(N3CCCC3)nc2)cs1 | 13.3% |
| Cc1nc[nH]c1CN1C[C@@H]2OCCN(c3ncccn3)[C@@H]2C1 | 42.7% |
| Cc1cccc(Nc2cc(C)nc(C3CCN(C(C)C)C3)n2)n1 (centres undefined) | 60.9% |
| COc1ccc(-c2cc(CNc3ncnc4c3CCNCC4)no2)cc1 | 94.1% |
| CC(=O)Nc1nc2c(s1)CN(CC(=O)Nc1ccc(C)c(Cl)c1)CC2 | 24.2% |
| O=C(CCCOCc1ccccc1)N1CCCC(n2cncn2)C1 (centres undefined) | 21.6% |
| Cc1cc(C)n(CC2CCCN2Cc2ncc(C(C)(C)C)o2)n1 (centres undefined) | -25.6% |
| CC1CCN(Cc2c(C(C)C)[nH]c3ncccc23)CC1 | 8.12% |
| CC(C)CCC(=O)NC(C#N)CC(C)C (centres undefined) | 9.91% |
| COCCN(C)C1COC2(CCN(Cc3ccccn3)CC2)C1 (centres undefined) | 25.2% |
| CCN1CCN(c2nsc(-c3cccnc3)c2C#N)CC1 | 36.6% |
| O=S(=O)(c1cc2ccccc2o1)N1CCCC1 | 59.4% |
| O=C(CCCSc1ccc(NC(=O)C2CC2)nn1)NCC1CCCO1 (centres undefined) | 34.6% |
| Cn1cc(-c2ncc3c(c2C(=O)O)CCN(Cc2ccccn2)C3)cn1 | 29.4% |
| CCOc1cccc2c1OCC(=O)N(c1ccc3c(c1)OCO3)C2 | 14.9% |
| CCn1ccnc1CN1CCN(C(C)C(=O)NCC(F)(F)F)CC1 (centres undefined) | 19.7% |
| Cn1cccc1C(=O)N1CC[C@H]2C[C@@H](c3ccncn3)O[C@@H]2C1 | 41.5% |
| Cc1nc(CN2CCc3nn(C)c(=O)cc3C2)oc1C | -3.7% |
| c1nc(C2CCCCO2)ncc1CN1CCOCC1 (centres undefined) | 0.696% |
